In all, about 35,000 sequences were measured (“fluorescence intensity (a.u.)”: median about 10,000, highest 2% from about 52,000 on). The sample holds the highest values, similar sequences and a random draw of the others, so the mix is not that of the screen.
The sequences below were run against T1, OsWOX13 (Oryza sativa, UniProt Q5QMM3 1-267) (assay: protein-binding microarray (RPBM); PBS, 2% BSA, 51.3 ng/ul salmon testes DNA, 50 uM zinc acetate, 200 nM TF, 25 C, 1 h; high values mean tight binding). Conditions: protein: recombinant; tags: N-terminal polyhistidine and DsRed monomer fusion (pET32a); label: CyDye5-dUTP incorporated in the synthesized complementary strand; 3' TTTTT single-stranded linker to array surface; dsDNA, one strand shown.
T1 sequence: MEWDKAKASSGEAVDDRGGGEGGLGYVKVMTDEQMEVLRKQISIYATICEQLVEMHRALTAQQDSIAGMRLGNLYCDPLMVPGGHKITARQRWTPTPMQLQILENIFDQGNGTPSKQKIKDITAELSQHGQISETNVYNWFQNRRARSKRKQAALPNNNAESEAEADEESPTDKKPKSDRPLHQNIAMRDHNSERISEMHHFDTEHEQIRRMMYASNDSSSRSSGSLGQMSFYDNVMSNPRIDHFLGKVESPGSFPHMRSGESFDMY
Method in brief: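 Binding signal is reported as fluorescence intensity per feature (arbitrary units) from an Axon 4000B scanner. Incubation used 200 nM of each Ni–NTA-purified, N-terminally polyhistidine- and DsRed-fused transcription factor from E. coli BL21-CodonPlus on a double-stranded custom Agilent array for 1 h at 25 °C, with 50 µM zinc acetate in the buffer, followed by washing.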
In the case of “AGAAATATTCAATCAAGCTACTGCGCACATATATCTTTATCGGAGTCACCTAGTGCAG”, the binding signal is reported as 9630 fluorescence intensity (a.u.).
“TTGTAGATTTATACCTGTCCTAATCAGAGTATACTGTATTCGGAGTCACCTAGTGCAG” was tested, and the binding signal was 3990 fluorescence intensity (a.u.).
“ACTCAATCTTATTAACTTAAATTGAACTTGAACAAGAGAACGGAGTCACCTAGTGCAG” was tested, and the binding signal was 22000 fluorescence intensity (a.u.).
With “TGGAGTGGTGATTTGCTCTCTCTTGAGTGTTGATTAGTGGCGGAGTCACCTAGTGCAG” the binding signal was 9250 fluorescence intensity (a.u.).
With “TTTAACATTTCCCCTTATAATTTTACCAAATCACTATGTTCGGAGTCACCTAGTGCAG” the binding signal was 4600 fluorescence intensity (a.u.).
“GATGTTAAGTTTTGGGCATATGATTGAATTGTCTTATATACGGAGTCACCTAGTGCAG” was tested, and the binding signal was 4180 fluorescence intensity (a.u.).
For “CCTGATTCTGATTGGCGCCAACGTACGTACTGTACATGCGCGGAGTCACCTAGTGCAG”, the binding signal was 56900 fluorescence intensity (a.u.).
With “TTGATGATGTAACGTACGGTTGATTAATAATAAATTAGGTCGGAGTCACCTAGTGCAG” the binding signal was 18400 fluorescence intensity (a.u.).
“GATAATGATATGACCATGGTGATTTCGTCAATCTCAATACCGGAGTCACCTAGTGCAG” was tested, and the binding signal was 12100 fluorescence intensity (a.u.).
In the case of “TGATGAGATTGATCCGATGATCTCCTCTTTAAATTTCTCGCGGAGTCACCTAGTGCAG”, the binding signal is reported as 19100 fluorescence intensity (a.u.).
With “GATTTAAATTAGATGGAAGGTTGAGAATTAAGCTGATCCTCGGAGTCACCTAGTGCAG” the binding signal was 13600 fluorescence intensity (a.u.).
For “CTAGACATATATATTTATCTAGATTCATTAACATCCATATCGGAGTCACCTAGTGCAG”, the binding signal was 5320 fluorescence intensity (a.u.).
With “TTATTCAGATAATTTGATGATGATGAAAGCAGAAGCTTTGCGGAGTCACCTAGTGCAG” the binding signal was 8570 fluorescence intensity (a.u.).
For “ATGAAATCAAGGTTTTGCAAATTGAAATCCATGTTTTGGTCGGAGTCACCTAGTGCAG”, the binding signal was 8140 fluorescence intensity (a.u.).
In the case of “TCTGTATGGTCTACTTGTTTGATTGATTGATAATTTTACACGGAGTCACCTAGTGCAG”, the binding signal is reported as 22300 fluorescence intensity (a.u.).
“TATCTACTAATTTAACTTATAAATGGGTTTATGGGTTGACCGGAGTCACCTAGTGCAG” was tested, and the binding signal was 11200 fluorescence intensity (a.u.).
With “CTATTAAATTGATTATATATGATTTGTAGTTTATAGTTGGCGGAGTCACCTAGTGCAG” the binding signal was 65100 fluorescence intensity (a.u.).
“ATACCTTATTGAAATATGATTGTTCGACTGGTTACTGAATCGGAGTCACCTAGTGCAG” was tested, and the binding signal was 19500 fluorescence intensity (a.u.).
With “TTGTTGATAACCGATAATTTGGTAAATTATTGATTTTATTCGGAGTCACCTAGTGCAG” the binding signal was 19900 fluorescence intensity (a.u.).
With “TCGAGATGGATAATTAGATTGATTGATTGGCCGATAGCCCCGGAGTCACCTAGTGCAG” the binding signal was 65100 fluorescence intensity (a.u.).
In the case of “GGTGTCTTGATTGATATGATTTAAATTATTCTTGGTCTTGCGGAGTCACCTAGTGCAG”, the binding signal is reported as 58500 fluorescence intensity (a.u.).
In the case of “CAGGTGCTCTAACTACTATGTAATTGAACCACTGACATGTCGGAGTCACCTAGTGCAG”, the binding signal is reported as 5510 fluorescence intensity (a.u.).
For “ATTTGATTTAAAACCTCAGTTTTCGATTGAGAGAAAATATCGGAGTCACCTAGTGCAG”, the binding signal was 4350 fluorescence intensity (a.u.).
For “CCCTTAATTAATTAAAACCGGTCACAGTATGTCCTTTAATCGGAGTCACCTAGTGCAG”, the binding signal was 41300 fluorescence intensity (a.u.).
“AGCTTTTCAGACTGAAAATGTAATAGACAACCTTATCAGACGGAGTCACCTAGTGCAG” was tested, and the binding signal was 3810 fluorescence intensity (a.u.).
“ATATTTTGATTGAATATGACGTATCCTAGTAATTTGGACCCGGAGTCACCTAGTGCAG” was tested, and the binding signal was 59700 fluorescence intensity (a.u.).
“CGGATTAATTAGGCTTAATAAATTCATCTCGCAGTTTCCTCGGAGTCACCTAGTGCAG” was tested, and the binding signal was 50800 fluorescence intensity (a.u.).
With “AATATAAATTAAATTTTATTTGCTAAAATTAATATCATTGCGGAGTCACCTAGTGCAG” the binding signal was 15000 fluorescence intensity (a.u.).
“CAGGTGTGATTGAAGTGATGTACTCAACTTACACCCGGGCCGGAGTCACCTAGTGCAG” was tested, and the binding signal was 54400 fluorescence intensity (a.u.).
For “TGATTGGTAATCAATCAATTATTATCATATACTCGCACTGCGGAGTCACCTAGTGCAG”, the binding signal was 62300 fluorescence intensity (a.u.).
For “CATTATTTCACTTGATTAAATTGCTTTAACTTTTATTTAGCGGAGTCACCTAGTGCAG”, the binding signal was 15900 fluorescence intensity (a.u.).
“ATATTGATTAGGCTCTCGGCTCTCTATTTAACCAACTGAACGGAGTCACCTAGTGCAG” was tested, and the binding signal was 34300 fluorescence intensity (a.u.).
In the case of “TTTTGATTGAAGACACACCTATTGTCGCGAATACTGCTAACGGAGTCACCTAGTGCAG”, the binding signal is reported as 40500 fluorescence intensity (a.u.).
In the case of “AATTGCGTGATTGTGCTAATCAAAATGCAGAATTGGATATCGGAGTCACCTAGTGCAG”, the binding signal is reported as 23000 fluorescence intensity (a.u.).
In the case of “ATAATGGGAAATGGAGGGTGGGATTGGGATTAGAAAATGACGGAGTCACCTAGTGCAG”, the binding signal is reported as 3290 fluorescence intensity (a.u.).
With “TATCATCAATCCGCTAATTAACTGACAACGCATATTGGAGCGGAGTCACCTAGTGCAG” the binding signal was 29400 fluorescence intensity (a.u.).
With “GTCCGTAATTGATCATATTTATCATTTAAATTACTCAGTGCGGAGTCACCTAGTGCAG” the binding signal was 61900 fluorescence intensity (a.u.).
With “TTGCTAAATTGTTGTCTTGGTTGATATTTTAGATTTCTTGCGGAGTCACCTAGTGCAG” the binding signal was 10000 fluorescence intensity (a.u.).
“GAAATTAATAACAAATTAAAACCAGAGCCAGCTGACTGCTCGGAGTCACCTAGTGCAG” was tested, and the binding signal was 21700 fluorescence intensity (a.u.).
In the case of “TGGCCAAATTCTGTCAATTGCATTTGATGGAGCTGGGCTTCGGAGTCACCTAGTGCAG”, the binding signal is reported as 11200 fluorescence intensity (a.u.).
For “AACAATTTGATCAAGAGTTGACCGAGATAATCCCACTTGCCGGAGTCACCTAGTGCAG”, the binding signal was 4370 fluorescence intensity (a.u.).
With “CTTGATTAGAATGTTTAATAACTTGTATCCGTCATGCCTGCGGAGTCACCTAGTGCAG” the binding signal was 60200 fluorescence intensity (a.u.).
“TAGTCTTGATTGATTGGCAGATGACAGCATAATAGCCGTACGGAGTCACCTAGTGCAG” was tested, and the binding signal was 65200 fluorescence intensity (a.u.).
For “ATCTGATTTGATTTGATTTCGTACACCAGTAGCTTCAACCCGGAGTCACCTAGTGCAG”, the binding signal was 59800 fluorescence intensity (a.u.).
“TTTTATCTCACCAATCAATTTAATTTCTTTATTTATTTTCCGGAGTCACCTAGTGCAG” was tested, and the binding signal was 6870 fluorescence intensity (a.u.).

Reference: PMC7819943, “Rice protein-binding microarrays: a tool to detect cis-acting elements near promoter regions in rice”
